{"source": "PubChem BioAssay AID1508600", "about": "(Functional Genomics Laboratory (NCATS/FGL), 2020)", "note": "About 3,700 (7%) of roughly 53,000 sequences were called active. This excerpt belongs to a sample that is enriched for actives. Values without a mark were called inactive.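 How the source made its calls: active means gene knockdowns whose robust z-score for IL-1 alpha signal is at least 2 or at most -2, so actives lie on both sides; inactive means the rest.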", "data": [{"assay": "Components of the Cytosolic LPS Sensing Pathway: Gene Identification via Genome-wide siRNA Screen;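 further: robust z of the log signal after scaling to non-targeting control siRNA wells of the plate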", "conditions": "RAW264.7 macrophages, IL-1a HTRF, actives lie on both sides, screened at 100 nM (by protocol), cells primed 5 h with Pam3CSK4 first", "procedure,_shortened": "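Knockdown: 100 nM siRNA, 48h, RAW264.7. Stimulation: Pam3CSK4 5 h, then LipidA via TransIT-TKO 24 h. Output: supernatant IL-1a HTRF, negative-control-normalized, log robust z-score; viability by CellTiter-Glo.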", "values": [{"sequence": "GGAGAGAGAGAAGAAGGAUTT against Zmat2", "z-score": -1.47}, {"sequence": "GGACCUCCUCCCAAAGAUATT against Snrpb", "z-score": "-2.83 (active)"}, {"sequence": "GGCUUAAGGACAAGAAGAUTT against Gsn", "z-score": -0.747}, {"sequence": "GGGUACGUGAAGAAACUUCTT against Meig1", "z-score": "-2.23 (active)"}, {"sequence": "GCCUUACAUGAGCCCAUGUTT against Olfr550", "z-score": -1.96}, {"sequence": "GGAUCCUUCGAAUCCUGAATT against Cst11", "z-score": -0.372}, {"sequence": "GGCUGGUGGAUAAUGAUUGTT against Tmem50b", "z-score": "2.18 (active)"}, {"sequence": "GGAUAUCAUAUUUUCUCAGTT against Fam71d", "z-score": 0.0644}, {"sequence": "CCUGGUGCCUUUAUCUACCTT against Ctxn1", "z-score": 0.907}, {"sequence": "GGUUCUGCCAUGGAGGAAUTT against Svs5", "z-score": 0.0746}, {"sequence": "GGCCAGAAUAUCAUCGUCATT against Rbks", "z-score": -0.163}, {"sequence": "GGAAUAUGUCACCAACAAGTT against Akap8l", "z-score": -0.896}, {"sequence": "GCAUUCAUUGAUCAAUUCUTT against Zbtb6", "z-score": "2 (active)"}, {"sequence": "GGAUUAGGUCAUUAUUAGGTT against Kcne3", "z-score": -0.202}, {"sequence": "CCGGAGUUAUACCGUAAGATT against Plaur", "z-score": -0.671}, {"sequence": "CCAGAAACGAUGCAUUCAUTT against Olfr124", "z-score": "2 (active)"}, {"sequence": "CCAUAAAAACCAGAGAAAUTT against Plekhf2", "z-score": -0.778}, {"sequence": "GGAAUUUUCUCAUGAUCUUTT against Krtap3-3", "z-score": 0.813}, {"sequence": "GCCUGUGUAUUCUCGCUAUTT against Mon1a", "z-score": 0.345}, {"sequence": "GCCUCUACUGGUUAUUUAATT against Slc22a15", "z-score": "2.09 (active)"}, {"sequence": "GGCAUUGGUUCCUACAAGATT against Gm773", "z-score": -0.118}, {"sequence": "GGAUAAAAGCAUUUGAGUCTT against Acp1", "z-score": 0.694}, {"sequence": "GCAUCAUGGUCACAAAUGGTT against Ncr1", "z-score": -0.613}, {"sequence": "GCUGUGGAACUUAUGUUUUTT against Faxc", "z-score": -0.518}, {"sequence": "GGAGGCAGCAGUUAUUGUGTT against Ly6a", "z-score": -0.486}, {"sequence": "GCCGUUCCCAUUAUCGUUUTT against Tmem87a", "z-score": -0.693}, {"sequence": "CGAACUUCCAAAAAGUUCATT against A430005L14Rik", "z-score": -0.498}, {"sequence": "GGAAAAGCUGGAGGAAGACTT against Tef", "z-score": 0.525}, {"sequence": "GCUCCUUGCUUGAUUCUACTT against BC107364", "z-score": 0.649}, {"sequence": "GGAUCUUACUAUCACCAGCTT against Foxf1", "z-score": 1.99}]}]}
